# Test results taken from PubChem BioAssay AID1030 (National Center for Advancing Translational Sciences (NCATS), 2008).
# About 16,000 (7.3%) of roughly 220,000 compounds were called active. Not shown: some 25% with an inconclusive outcome. The call rests on the fitted dose curve; in most records, active means well fitted inhibition curve with a large enough effect (not every such curve was filed as active); inconclusive means small, poorly fitted or top-dose-only effect, or another doubt; inactive means no such curve, though single readings can be large or run the other way. The list comes from a sample in which actives are over-represented; it also holds similar structures and randomly drawn compounds. Entries that show only a call come without a potency.
# Biological target: Aldehyde dehydrogenase 1A1 (Homo sapiens) (UniProt P00352)
# Sequence (P00352 whole entry, looked up): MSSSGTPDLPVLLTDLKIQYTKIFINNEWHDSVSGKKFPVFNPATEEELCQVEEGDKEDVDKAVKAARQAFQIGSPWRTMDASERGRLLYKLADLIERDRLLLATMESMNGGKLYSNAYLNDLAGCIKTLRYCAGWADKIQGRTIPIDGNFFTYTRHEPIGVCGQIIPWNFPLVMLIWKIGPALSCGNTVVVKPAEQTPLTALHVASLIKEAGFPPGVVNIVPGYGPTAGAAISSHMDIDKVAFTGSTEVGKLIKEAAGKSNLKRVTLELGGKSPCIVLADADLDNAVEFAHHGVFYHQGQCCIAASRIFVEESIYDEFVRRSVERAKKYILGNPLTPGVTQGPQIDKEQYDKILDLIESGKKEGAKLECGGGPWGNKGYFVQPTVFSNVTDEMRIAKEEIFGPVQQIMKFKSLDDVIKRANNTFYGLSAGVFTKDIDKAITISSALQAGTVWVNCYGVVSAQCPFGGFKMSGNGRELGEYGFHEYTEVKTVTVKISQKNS
# Experiment: qHTS Assay for Inhibitors of Aldehyde Dehydrogenase 1 (ALDH1A1)
# Details: Purified ALDH1A1, NADH fluorescence, propionaldehyde substrate; series mostly up to 75.3 µM
# Potency means the concentration at half of the fitted maximal effect.
row,Structure (SMILES),Potency
1,COc1ccc(CNC(=O)C2CCN(S(C)(=O)=O)CC2)cc1,inactive
2,Cc1ccc(C(=O)CS(C)(=O)=O)cc1,inactive
3,CCOc1ccc(NCCC(=O)c2ccc3c(c2)OCO3)cc1,0.631 µM (active)
4,CCCn1c(SCC(=O)c2ccc3c(c2)OCCO3)nnc1C(C)C,20 µM (active)
5,Cc1ccc(C(=O)Cn2cc([N+](=O)[O-])nc2C)cc1,inactive
6,CCc1cc(CNC(=O)CC2C(=O)NCCN2CC2CCCCC2)on1 (stereo not given),inactive
7,Cc1ccc2c(c1)C1CN(C)CCC1N2C(=S)Nc1ccc(Cl)cc1Cl (stereo not given),inactive
8,CCN(CC)CCCNC(=O)c1ccc2c(=O)n(Cc3ccc4c(c3)OCO4)c(=S)[nH]c2c1,inactive
9,CCCCC/C=C\C[C@H](O)/C=C/C=C/C=C/[C@@H](O)CCCC(=O)O,inactive
10,O=C(/C=C/c1ccccc1)c1ccoc1,inactive
11,COc1ccccc1Oc1nc(-c2cccnc2)nc2ccccc12,20 µM (active)
12,CCN(CC)C(=O)Cn1cc(S(=O)(=O)CC(=O)NCc2ccc3c(c2)OCO3)c2ccccc21,inactive
13,O=S(=O)(NCCc1ccc(F)cc1)c1cccc2cccnc12,inactive
14,CC(C)(c1ccccc1)c1ccc(OCCN)cc1,inactive
15,CCC(C)(C)C1CCC(=NNC(=O)c2ccc(Br)o2)CC1 (stereo not given),inactive
16,CCn1c(-c2cc(OC)ccc2OC)csc1=Nc1c(C)n(C)n(-c2ccccc2)c1=O,22.4 µM (active)
17,S=C(NC1CCCCC1)NN1CCOCC1,inactive
18,NC(=O)Cc1nc2scc(-c3ccc(Cl)cc3)c2c(=O)[nH]1,inactive
19,COc1ccc(-n2c(C)nn(CC3CC3)c2=O)cc1,inactive
20,Cn1cnnc1SCC(=O)NNC(=O)COc1ccc(Br)cc1,inactive
21,CC(=O)NCCc1nc2cc(NC(=O)c3ccccc3)ccc2n1C,inactive
22,CN(CCc1cn[nH]c1)C(=O)CC1C(=O)NCCN1Cc1cccc(Oc2ccccc2)c1 (stereo not given),inactive

row,Structure (SMILES),Potency
1,CC(C)(O)C(=O)NN(C(=O)c1ccccc1)c1cccc(Br)c1,inactive
2,CCN(C(=O)COC(=O)c1c(NC(C)=O)sc(C)c1C)C1CCS(=O)(=O)C1 (stereo not given),inactive
3,CCNC(=O)COC(=O)/C=C/c1c(C)nn(Cc2cccc(OC)c2)c1Cl,inactive
4,CCCCC/C=C\C/C=C\CCCCCCCCCC(N)=O,inactive
5,NS(=O)(=O)c1ccc(CCNC(=O)c2ccc([N+](=O)[O-])cc2[N+](=O)[O-])cc1,inactive
6,O=C(NC1CC1)c1ccc(-c2ccccc2)cc1,inactive
7,COc1ccccc1N1CCN(Cc2ccc(OC)c3ccccc23)CC1,inactive
8,CCNC(=S)N1CCN(C(=O)c2ccco2)CC1,inactive
9,Cc1ccccc1C(=O)NNC(=O)CN1C(=O)c2ccccc2C1=O,inactive
10,CC(/C=N/NC(=O)c1ccncc1)=C\c1ccco1,inactive
11,CSCCNCc1cn(-c2ccc(F)cc2F)nc1-c1ccccc1C,35.5 µM (active)
12,COc1cccc(OCCCN2CCCCCC2)c1,14.1 µM (active)
13,Cc1cc(NC(=O)CSCc2ccccc2C)no1,inactive
14,COc1ccc(OC)c(C(=O)c2coc3ccc(O)c(CN4CCOCC4)c23)c1,inactive
15,CCCCC/C=C\C/C=C\C/C=C\CCCCC(=O)NCC(=O)O,inactive
16,CCc1nnc(NC(=O)CSc2nc(SC)ns2)s1,inactive
17,Cc1ccc(F)c(NC(=O)CCc2ccccc2)c1,inactive
18,Cc1ccc(NNC(=O)c2c(F)cccc2Cl)cc1Cl,inactive
19,Cc1ccc(C(=O)NCC2CCCO2)o1 (stereo not given),inactive
20,CC(=O)c1ccc(NC(=O)CSC(=S)N2CCCC2)cc1,inactive
21,COc1ccc(C)cc1-n1nnnc1SCC(=O)c1cc(C)n(Cc2ccco2)c1C,15.8 µM (active)
22,Cc1cc(O)ccc1NC1=CC(=O)CC(C)(C)C1,inactive

row,Structure (SMILES),Potency
1,CSc1ncccc1C(=O)N1CCCC(CCC(=O)NCc2ccccc2F)C1 (stereo not given),inactive
2,C#CCNc1nc(C(C)C)nc2c1nnn2Cc1ccccc1F,11.2 µM (active)
3,CCCCCCCC1(C)NC(=O)N(CC(=O)Nc2cc(C)on2)C1=O (stereo not given),inactive
4,CSc1nc2sc3c(c2c(=O)[nH]1)CCc1ccccc1-3,inactive
5,COC(=O)c1ccc(CN2CCN(CCCc3ccccc3)C(CCO)C2)cc1 (stereo not given),inactive
6,COc1cccc2c(N/N=C/c3ccco3)cc(C)nc12,inactive
7,S=c1[nH]nc(COc2ccccc2)n1-c1ccccc1,inactive
8,Cc1cccc(C)c1OCC(=O)NC(Cc1c[nH]c2ccccc12)C(=O)O (stereo not given),inactive
9,CCCOc1ccc(NC(=O)CC2C(=O)N(C)C(=S)N2Cc2ccc3c(c2)OCO3)cc1 (stereo not given),inactive
10,O=S(=O)(NCCNS(=O)(=O)c1ccccc1)c1ccccc1,inactive
11,COc1ccc(N2CCN(c3ccc([N+](=O)[O-])nc3)CC2)cc1,inactive
12,CCC(C)(C)NC(=O)C(c1ccccn1)N(C(=O)c1csnn1)c1ccccc1 (stereo not given),inactive
13,Cc1c(NC(=O)/C=C/C(=O)O)cccc1[N+](=O)[O-],25.1 µM (active)
14,CC(C)C(=O)Nc1nnc(Sc2ccc(N(C)C)cc2)s1,25.1 µM (active)
15,CC(=O)Nc1ccc(OCC(=O)NCc2ccc(C)cc2)cc1,inactive
16,CC1CCC(NC(=O)C2c3ccccc3C(=O)N2Cc2ccc3c(c2)OCO3)CC1 (stereo not given),inactive
17,O=c1[nH]c2c(c(=O)n1Cc1ccccc1)CCC2,inactive
18,O=C(CCC(=O)OCc1ccc(Cl)cc1)Nc1ccccc1,inactive
19,CCCCCCCC[C@@H](O)/C=C/C=C/C=C\[C@@H](O)CCCC(=O)O,inactive
20,CC(=O)Nc1ccc(NC(=O)CSc2nnc(COc3ccccc3C)n2CC2CCCO2)cc1 (stereo not given),10 µM (active)
21,O=C(Nc1cccc(C(F)(F)F)c1)c1cnccn1,inactive
22,CCO[C@H]1OC(C(=O)O)=C[C@@H](C2CCCCC2)[C@@H]1CCCO,inactive

row,Structure (SMILES),Potency
1,Cc1ccc(S(=O)(=O)CC(=O)Nc2c(C)n(C)n(-c3ccccc3)c2=O)cc1,inactive
2,CCOC(=O)c1[nH]ncc1CN1CCCC(C(=O)c2ccc(OC)cc2C)C1 (stereo not given),inactive
3,O=C(O)C(c1ccccc1)C1(O)CCCCC1 (stereo not given),inactive
4,COC(=O)C1(C(C)=O)CC2=CC[C@H]3C(=O)N(c4ccccc4)C(=O)[C@H]3[C@@H]2Cc2ccccc2[C@@H]1C[N+](=O)[O-] (stereo not given in full),inactive
5,CC(Oc1ccccc1)C(=O)NN1Cc2ccccc2C1=N (stereo not given),inactive
6,Cc1ccccc1C1CC(c2cccs2)=NN1S(C)(=O)=O (stereo not given),inactive
7,CC1CC(C)CN(S(=O)(=O)c2ccc(C(=O)NN3CCOCC3)cc2)C1 (stereo not given),inactive
8,O=C(CS(=O)(=O)Cc1ccccc1)NCC1CCCO1 (stereo not given),25.1 µM (active)
9,Cc1cc(C)c(OCCN2CC(C)OC(C)C2)c(Br)c1 (stereo not given),inactive
10,O=C1[C@@H]2C(c3cccnc3)=NO[C@@H]2C(=O)N1c1ccc(Cl)cc1Cl,3.55 µM (active)
11,CCCCNC(=O)c1ccccc1NC(=O)c1ccccc1N(C)S(C)(=O)=O,22.4 µM (active)
12,CS(=O)(=O)c1ccc2nc(NC(=O)C3CCCCC3)sc2c1,inactive
13,CCC(=O)N1CCC(C(N)=O)(N2CCCCC2)CC1,inactive
14,CCOc1cc(/C=C2/C(=N)N3OC(C)=CC3=NC2=O)ccc1OC,inactive
15,CCOC(=O)c1c(NC(=O)C2(C)Cc3ccccc3C(=O)O2)sc2c1CCCC2 (stereo not given),inactive
16,COC(=O)N/N=C/c1ccc(/C=N/NC(=O)OC)cc1,inactive
17,Cc1ccc(OCCCC(=O)N2CCOCC2)c(C)c1,inactive
18,COC(=O)c1ccc(/C=N/N2C(C)CCCC2C)cc1 (stereo not given),inactive
19,C=C1c2cc(CC)ccc2NC(=O)N1c1ccc(C)cc1,inactive
20,Cc1oc2cc([N+](=O)[O-])c(O)c([N+](=O)[O-])c2c1C(=O)c1ccc(Br)cc1,inactive
21,CCN(CC)CCN1C(=O)C(=O)/C(=C(/O)c2ccccc2)C1c1ccccc1F (stereo not given),inactive
22,C=CCOC(=O)C1=C(C)NC(SCC(=O)OCC)=C(C#N)C1c1ccc(C)cc1 (stereo not given),inactive

row,Structure (SMILES),Potency
1,Cc1cc(C)n(CCNC(=O)CC2C(=O)NCCN2Cc2ccc(C)o2)n1 (stereo not given),inactive
2,N#CC1=C(N)N(c2ccc(F)cc2)C(=O)C1,22.4 µM (active)
3,O=C(c1cccc(S(=O)(=O)N2CCOCC2)c1)N1CCOCC1,inactive
4,O=C(Nc1ccc2c(c1)OCCO2)c1ccncc1,inactive
5,CCN(CC)c1ccc2c(Nc3ccccc3)c(C=O)c(=O)oc2c1,1.58 µM (active)
6,O=c1c(O)c(Br)ccc2c(Br)c(O)c(O)c(O)c12,8.91 µM (active)
7,CC(NC(=O)CC1SC(N)=NC1=O)c1ccccc1 (stereo not given),inactive
8,CCCc1cc(-c2n[nH]c(=S)n2CC)c2ccccc2n1,inactive
9,Cc1ccc(/C=N\n2c(-c3ccccc3)n[nH]c2=S)s1,inactive
10,CC1(C)Cc2cccc(OCC(=O)N3CCN(c4ccc([N+](=O)[O-])cc4)CC3)c2O1,10 µM (active)
11,CCOC(=O)C1=C(C)N=C2c3ccccc3C(=O)C2C1c1ccc(Br)cc1 (stereo not given),inactive
12,O=C(Nc1ccc(F)cc1)N1CCN(c2ccc(F)cc2)CC1,inactive
13,O=C(NCc1nnc(SCC(=O)N2CCCc3ccccc32)o1)c1ccccc1F,28.2 µM (active)
14,CN1CCN(c2nc3c(c(=O)[nH]c(=O)n3C)n2Cc2cccc3ccccc23)CC1,25.1 µM (active)
15,O=c1c2cc3c(=O)n(CC4CCCO4)c(=O)c3cc2c(=O)n1CC1CCCO1 (stereo not given),0.316 µM (active)
16,COc1ccc(-c2cc(C(=O)NCc3ccco3)no2)cc1OC,inactive
17,COc1ccc(NC(=O)CSc2nc(C)cs2)cc1,inactive
18,C/C(Cl)=C\Cn1c(Nc2cccc(C)c2)nc2c1c(=O)n(C)c(=O)n2C,20 µM (active)
19,C=CCNC(=S)NNc1ncnc2sc3c(c12)CC(C)(C)OC3,1.41 µM (active)
20,CCN(CC)N=Nc1cccc(NC(C)=O)c1,inactive
21,Cn1c(N)c(C(=O)COC(=O)/C=C/c2ccc(OC(F)F)cc2)c(=O)n(C)c1=O,inactive
22,O=C(CCC1CCCN(C(=O)Cc2ccc(F)cc2)C1)N1CCN(c2ccccn2)CC1 (stereo not given),inactive
